# Data as given in ChEMBL document CHEMBL4888484, “Replenishing the malaria drug discovery pipeline: Screening and hit evaluation of the MMV Hit Generation Library 1 (HGL1) against asexual blood stage Plasmodium falciparum ,using a nano luciferase reporter read-out” (2022).
# Screen size: about 4,800 compounds; about 410 (8.5%) showed an effect of 50% or more. The entries come from a sample that favours strong results as a whole.
# System: Plasmodium falciparum
# Test: Confirmatory screen in NF54 pLDH assay, in single point, at 2uM, 72h
# Format: functional, Erythrocyte
# Conditions: timepoint 72 hour
row,Compound,% Inhibition [%]
1,CC(C)(C)CC(=O)Nc1ccc2c(c1)C(N1CCCCC1)=Nc1ccccc1O2,-4
2,Cc1ccccc1CNC(=O)[C@H]1CCCN(c2nc3ccccc3[nH]c2=O)C1,13
3,Cc1ccc(S(=O)(=O)Nc2cccc(-c3csc(C)n3)c2)cc1,10
4,Brc1ccc(Oc2ncc(CN3CCOCC3)s2)cc1,7
5,CCOC(=O)c1cc(NC(=O)C(C)(C)NC(=O)OC(C)(C)C)c(F)cc1C,8
6,CC(=O)c1ccc(N2CCN(C(=O)c3nn[nH]c3Nc3ccc(C)c(C)c3)CC2)cc1,8
7,Cc1ccc(-c2nn(Cn3nc(C)c(Cl)c3C)c(-c3ccc(C)cc3)c2Br)cc1,-12
8,CC1CN(CCCNC(=O)Cc2c[nH]c3ccc(F)cc23)CC(C)O1 (stereo not drawn),-4
9,Nc1nccnc1C(=O)Nc1c(-c2ccccc2)ncn1C1CC1,3
10,Cc1ccc(Nc2ccc(N3CCNCC3)nn2)nc1,58
11,COc1cccc(CNCCN2CCOCC2)c1OCc1ccc(Cl)cc1Cl,11
12,COc1cccc(C(=O)Nc2noc(-c3cccc(OC)c3)c2-c2ccc(Cl)cc2)c1,-19
13,CCOc1ccc(-c2cc3c(=O)n(CCC(=O)N4CCCC4)ccn3n2)cc1,7
14,CC1CCCC(C)C12NC(=O)N(CN1CCN(CCOc3ccccc3Cl)CC1)C2=O (stereo not drawn),5
15,CCOC(=O)Oc1c(OC)cc(C(=O)Nc2ccc3c(c2)sc(=O)n3C)cc1OC,15
16,O=C(Nc1ccc2c(c1)CNCC2)C1CC1c1ccc(F)c(F)c1 (stereo not drawn),15
17,CCOC(=O)C1CCN(C(=O)c2nc(-c3ccc(N4CCCC4)nc3)no2)CC1,12
18,CC1(C)C(NCC(O)COc2ccc(F)c(F)c2)[C@@H]2CCC[C@@H]21 (stereo partly drawn),75
19,Cc1ccc(NCc2ccc(OCc3cccc4ccccc34)c(Br)c2)cc1,11
20,Cn1cc2c(n1)CCC[C@@H]2NC(=O)c1cccc(C(=O)NC2CC2)c1,0
21,COc1ccc(NC(=O)c2nc(Nc3ccccc3)c3ccccc3n2)cc1,7

row,Compound,% Inhibition [%]
1,O=C(Nc1ccc2c(c1)OCCCO2)c1ccsc1,5
2,Cc1ccc(C(N)C(C)S(C)(=O)=O)cc1 (stereo not drawn),-18
3,COc1ccc(-c2noc([C@H](C)NC(=O)N3CCNC(=O)C3)n2)cc1OC,6
4,O=C(c1cccc2cc[nH]c12)N(CC1CC1)C1CC1,12
5,Cc1cccc2ncnc(N(C)[C@@H](C)Cc3ccc(O)cc3)c12,84
6,Cn1cc(C(C(=O)O[C@@H]2C[C@@H]3CC[C@@]2(C)C3(C)C)c2cn(C)c3ccccc23)c2ccccc21,3
7,C[C@H]1CCCN(c2nc(-c3ccccn3)nc3ccccc23)C1,98
8,CCn1c(=O)c(N2CCC(C(=O)NCCCc3ccccc3)CC2)nc2cccnc21,-22
9,COc1ccc(OC)c(-c2csc(N3C(=O)CC4CS(=O)(=O)CC43)n2)c1 (stereo not drawn),10
10,CC(C(=O)N1CCCC1c1cccs1)N(C)Cc1ncnn1C (stereo not drawn),4
11,Cc1noc(CCNC(=O)N2CCCCC[C@H]2c2ccc(C)o2)n1,-1
12,CC(C)(C)c1cc(N)c2ccccc2n1,-6
13,Oc1ccc(-n2c(-c3ccccc3)ccc2-c2ccccc2)cc1,12
14,CCCOC(=O)c1cc(NC(=O)c2ccc3ccccc3c2)ccc1N1CCOCC1,-11
15,Cc1cc(N2CCN(c3ccccn3)CC2)n2cc(-c3ccccc3)nc2n1,14
16,Cc1ccc(S(=O)(=O)Nc2c(S(=O)(=O)c3ccc(C)cc3)c3nc4ccccc4nc3n2C[C@H]2CCCO2)cc1,8
17,COc1ccc(CNCCC2C(C)CN(C)C(C)C2Cc2ccccc2)cc1 (stereo not drawn),66
18,CCn1cc([C@H](CC(=O)N2CCN(Cc3ccc4c(c3)OCO4)CC2)c2cccc(OC)c2)c2ccccc21,2
19,Cc1ccc(S(=O)(=O)c2c(NS(=O)(=O)c3ccccc3)n(CCc3ccccc3)c3nc4ccccc4nc23)cc1,102
20,COc1ccc(S(=O)(=O)N2CC[C@@H]3[C@@H](COCCN3Cc3ccccc3)C2)cc1,0
21,CC[n+]1c(/C=C/N(C)c2ccccc2)oc2ccccc21,76

row,Compound,% Inhibition [%]
1,O=C(c1ccccc1Cl)N1CCC[C@H](n2cnc3ccccc3c2=O)C1,-12
2,COc1cccc([C@H]2CC(=O)Nc3c2cnn3C)c1,-11
3,CC1CCCC(C)N1C(=O)CN(C)c1cccc2cccnc12 (stereo not drawn),4
4,Cc1noc(C)c1NC(=O)CCS(=O)(=O)c1ccc2ccccc2c1,4
5,O=C(NCc1cccc(Cl)c1)[C@H]1CCCN(c2nc3cccnc3n(Cc3ccccc3)c2=O)C1,-7
6,COc1cccc(CNCc2ccc3c(c2)OCO3)c1OCc1ccc(Cl)cc1Cl,10
7,Nc1nc2c(s1)CN(CCc1ccccc1)CC2,41
8,CC(C)(C)N(CC(N)=O)CC(=O)NC(=O)NC1CCCCC1,8
9,COc1cccc(-c2nn(-c3nc(-c4ccccc4)cc(C(F)(F)F)n3)c(-c3cccc(OC)c3)c2Cl)c1,35
10,N#Cc1nc2c(C#N)c(N)n(CCc3ccccc3)c2nc1C#N,92
11,OCCNCc1ccc(Cl)cc1Cl,6
12,CCCCCC1CCC(c2ccc(-c3ccc(CC)cn3)cc2F)CC1 (stereo not drawn),7
13,CCOC(=O)c1nc(-c2cccnc2)cs1,-8
14,CC(C)C(=O)Nc1ccc(-c2cc(-c3ccc(NC(=O)C(C)C)cc3)nc(-c3ccncc3)n2)cc1,42
15,c1coc(CNc2nc(Nc3cccc4ccccc34)nc3ccccc23)c1,50
16,Cc1ccc(S(=O)(=O)Nc2c(S(=O)(=O)c3ccc(C)cc3)c3nc4ccccc4nc3n2CCC(C)C)cc1,100
17,Cc1cc(N(C)CCC2CC2)nc([C@H](C)N(C)CCC2CC2)n1,61
18,CN(C(=O)CN(CCO)c1ccc(Br)cc1)C1CC1,2
19,CO/C(=N/C(=O)c1cccc(OC)c1)N[C@H]1CCCc2ccccc21,-9
20,CCOc1cc([C@H]2Nc3ccccc3C(=O)N2c2ccccc2)ccc1OCc1ccc(F)cc1,-4
21,CS(=O)(=O)CC1(CC(=O)N[C@H](c2ccccc2)C2CCC2)CC1,11
